Our source for the growth inhibition values is PubChem BioAssay (NCI).

Compounds without any hit were thinned out: in the full panel of roughly 79,000, 15% have a hit. Unmarked numbers belong to inactive results. Cut-off read from the data, not from the text of the source: active = growth inhibition above about 70%; inactive = the rest.

The assay in a line: NCI Yeast Anticancer Drug Screen. Data for the rad50 strain (AID 155).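 Note: 0% = growth of vehicle-only cultures of the same strain.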 The conditions noted are these: S. cerevisiae rad50 strain growth inhibition; at 50.0 µM; stronger effect = higher value. Put shortly: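 A DNA repair-deficient yeast mutant serves as the test organism; compound-induced growth inhibition is calculated against vehicle-treated cells.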
Take `COC(CN(C)CC(OC)OC)OC`: the growth inhibition is -8.75%.

With `CC(=O)NS(=O)(=O)c1ccc2sc(C)nc2c1`, the growth inhibition is -32%.

For `Cc1ccc(N2C(=O)CC(Sc3ccccc3N)C2=O)cc1` (stereo not given), the growth inhibition was -8.75%.

Consider `O=C(CN1CCOCC1)Nc1cccc(C(F)(F)F)c1`, for which the growth inhibition was -33.7%.

Take `CCC(=O)CC1CCCC(CC(=O)CC)N1C` (stereo not given): the growth inhibition is -4.6%.

As to `O=C(CC(CC(=O)c1ccccc1)c1ccco1)c1ccccc1`, the growth inhibition was 2.6%.

For `Cc1nc2c(Cl)cc(Cl)c(Cl)c2s1`, the growth inhibition is 9.65%.

Turning to `Cc1ccc(CNc2ccc(I)cc2)cc1`, the growth inhibition was 37.5%.

As to `O=c1oc(/C=C/c2ccccc2)nc2cc(Cl)ccc12`, the growth inhibition was 19.6%.

As for `CC(=O)CCN(Cc1ccccc1)Cc1ccccc1`, the growth inhibition was 1.7%.

Consider `COc1ccc(-c2cc(=O)c3c(O)cccc3o2)cc1`, for which the growth inhibition is 2.65%.

As for `CC1CCN(c2ccc([N+](=O)[O-])cc2[N+](=O)[O-])CC1`, the growth inhibition was 42.2%.

Turning to `O=C(NC(CO)C(O)c1ccc([N+](=O)[O-])cc1)C(Cl)Cl` (stereo not given), the growth inhibition was -32.2%.

As to `Cc1cc(C)cc(NC(=O)c2ccccc2N)c1`, the growth inhibition was -5.15%.

As to `COc1cc(/C=C(/C#N)C(N)=O)ccc1O`, the growth inhibition is -1.7%.

For `Nc1ccc(I)cc1Cl`, the growth inhibition is 15.8%.

As for `CC[n+]1c(C)n(Cc2ccc(C(=O)O)cc2)c2cc(F)ccc21`, the growth inhibition was -10.8%.

`COc1ccc(C(C#N)N2CCCC2)cc1` (stereo not given): the growth inhibition was -21.9%.

In the case of `S=C(S)NC1CCCCCCCCCCC1`, the growth inhibition was 45.8%.

As for `CCOc1ccc(NC(=O)C2CCC(C)(C(=O)O)C2(C)C)cc1` (stereo not given), the growth inhibition was -3.45%.
